Records with an inconclusive call do not appear. Active and inactive are the calls of the source. Unless noted, the call rests on the fitted dose curve; in most records, active means well fitted curve in the direction sought with a large enough effect; inconclusive means small, poorly fitted or top-dose-only effect, or another doubt; inactive means no such curve, though single readings can be large; an effect the other way counts as inactive or inconclusive.
Assays:
[1] = biological target: DNA polymerase III PolC-type (Bacillus subtilis (strain 168)) (UniProt P13267); test: qHTS Validation Assay for the Inhibitors of DNA Replication in Gram-Positive Bacteria (AID 485295);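 further: reconstituted holoenzyme with PolC plus beta clamp SSB and primase; PicoGreen fluorescence of double-stranded DNA made on primed circular M13 template; series mostly up to about 57 µM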
In short: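 Primed replication of single-stranded M13Gori by a four-protein B. subtilis holoenzyme is measured at room temperature. Double-stranded product is quantified by PicoGreen fluorescence after an EDTA stop; inhibition is scaled between DMSO and EDTA controls.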

[2] = biological target: Tumor susceptibility gene 101 protein (Homo sapiens) (UniProt Q99816); test: qHTS Validation Assay for Iinhibitors of HIV-1 Budding by Blocking the Interaction of PTAP/TSG101 (AID 485342; calls by dose curve)
Tumor susceptibility gene 101 protein (Homo sapiens), sequence (Q99816 whole entry, looked up, the tested form may be a part): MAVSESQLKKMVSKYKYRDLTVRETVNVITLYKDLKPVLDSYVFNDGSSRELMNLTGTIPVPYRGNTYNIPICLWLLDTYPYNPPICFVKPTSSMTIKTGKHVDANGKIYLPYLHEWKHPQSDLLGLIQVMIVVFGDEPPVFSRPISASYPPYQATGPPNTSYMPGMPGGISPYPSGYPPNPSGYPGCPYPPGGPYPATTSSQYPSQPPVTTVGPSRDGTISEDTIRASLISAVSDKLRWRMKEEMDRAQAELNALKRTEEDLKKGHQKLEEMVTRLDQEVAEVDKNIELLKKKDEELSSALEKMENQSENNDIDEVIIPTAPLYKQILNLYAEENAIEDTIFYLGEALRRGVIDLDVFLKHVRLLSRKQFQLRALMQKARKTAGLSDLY
In short: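 Fluorescence anisotropy measured PTAP-Tsg101 interaction. Final concentrations were 10 uM protein domain and 50 nM labeled peptide, equilibrated 20 min at room temperature.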

[3] = biological target: Beta-2 adrenergic receptor (Homo sapiens) (UniProt P07550); test: qHTS validation assay of beta-arrestin-biased ligands of beta2-adrenergic receptor (AID 485366)
Beta-2 adrenergic receptor (Homo sapiens), sequence (P07550 whole entry, looked up): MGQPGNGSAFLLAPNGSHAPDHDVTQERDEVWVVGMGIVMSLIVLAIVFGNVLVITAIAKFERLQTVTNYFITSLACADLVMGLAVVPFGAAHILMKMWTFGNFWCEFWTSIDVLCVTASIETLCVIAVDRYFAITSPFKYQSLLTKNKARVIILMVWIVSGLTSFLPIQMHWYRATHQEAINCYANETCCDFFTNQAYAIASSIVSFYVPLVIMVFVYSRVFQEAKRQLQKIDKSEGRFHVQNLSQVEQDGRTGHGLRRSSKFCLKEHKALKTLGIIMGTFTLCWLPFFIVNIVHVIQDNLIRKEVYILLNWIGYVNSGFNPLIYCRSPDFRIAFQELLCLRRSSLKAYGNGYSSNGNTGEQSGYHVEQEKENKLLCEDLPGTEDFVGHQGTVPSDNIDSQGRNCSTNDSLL
In short: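 Agonist activity is measured as luciferase luminescence downstream of beta-arrestin recruitment to recombinant beta2-AR in Tango cells. Exposure lasts 18 hr at 37 degrees C, and curves are categorized by r2, response size and activity.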

[4] = biological target: Thioredoxin reductase 1, cytoplasmic (Rattus norvegicus) (UniProt O89049); test: qHTS Assay for Substrates of Mammalian Selenoprotein Thioredoxin Reductase 1 (TrxR1) (AID 488772);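 further: series mostly up to about 57 µM; a drop in NADPH fluorescence below the no-compound background marks a TrxR1 substrate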
Thioredoxin reductase 1, cytoplasmic (Rattus norvegicus), sequence (O89049 whole entry, looked up): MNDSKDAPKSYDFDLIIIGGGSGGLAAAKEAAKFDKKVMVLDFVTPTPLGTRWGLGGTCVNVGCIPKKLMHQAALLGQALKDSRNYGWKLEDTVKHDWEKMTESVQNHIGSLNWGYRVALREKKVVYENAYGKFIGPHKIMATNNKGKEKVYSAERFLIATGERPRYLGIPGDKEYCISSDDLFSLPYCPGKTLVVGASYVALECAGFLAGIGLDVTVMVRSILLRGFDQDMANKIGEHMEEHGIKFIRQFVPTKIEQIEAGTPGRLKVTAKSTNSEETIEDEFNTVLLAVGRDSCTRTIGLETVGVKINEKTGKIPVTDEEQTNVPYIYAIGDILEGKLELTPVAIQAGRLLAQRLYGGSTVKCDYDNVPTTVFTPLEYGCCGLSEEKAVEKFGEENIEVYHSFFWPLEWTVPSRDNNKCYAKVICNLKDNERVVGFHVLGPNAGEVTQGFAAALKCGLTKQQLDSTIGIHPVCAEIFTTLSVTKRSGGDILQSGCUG
In short: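 In this dual-purpose format, potential substrates are identified from the first fluorescence read after selenite addition, not from the 8-minute delta. Rat enzyme is preincubated with NADPH and then with compound at ~22 deg C.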

[5] = biological target: Thioredoxin reductase 1, cytoplasmic (Rattus norvegicus) (UniProt O89049); test: qHTS Assay for Inhibitors of Mammalian Selenoprotein Thioredoxin Reductase 1 (TrxR1) (AID 488773);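 further: drop in NADPH fluorescence over an 8 min run after selenite addition; series mostly up to about 57 µM; nearly all actives have a fitted effect of over 40% in size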
In short: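 Inhibition is scored from the loss of NADPH fluorescence between first and last reads of an 8-min kinetic run. Selenite (400 uM) was the substrate, added after 15 min compound preincubation at room temperature.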

[6] = biological target: Flap endonuclease 1 (Homo sapiens) (UniProt P39748); test: qHTS Validation Assay for the Inhibitors of Human Flap endonuclease 1 (FEN1) (AID 488816)
Flap endonuclease 1 (Homo sapiens), sequence (P39748 whole entry, looked up): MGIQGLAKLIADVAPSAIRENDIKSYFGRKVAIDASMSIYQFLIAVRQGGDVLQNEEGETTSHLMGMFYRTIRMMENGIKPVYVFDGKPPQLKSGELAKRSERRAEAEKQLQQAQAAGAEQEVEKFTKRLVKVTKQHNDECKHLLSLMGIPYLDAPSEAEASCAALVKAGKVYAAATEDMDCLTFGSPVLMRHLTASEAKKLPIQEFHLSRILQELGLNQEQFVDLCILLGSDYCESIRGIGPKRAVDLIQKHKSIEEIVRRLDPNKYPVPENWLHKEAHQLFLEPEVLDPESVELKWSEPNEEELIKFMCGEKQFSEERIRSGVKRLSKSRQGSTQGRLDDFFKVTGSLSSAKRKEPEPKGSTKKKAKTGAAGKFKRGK
In short: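 Steps: add FEN1 (10 nM reagent) or buffer only; pin compounds; hold 15 min at room temperature; start with substrate, 50 nM final; read at 0 and 15 min; correct, normalize and fit a four-parameter Hill curve.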

[7] = biological target: M-phase phosphoprotein 8 (Homo sapiens) (UniProt Q99549); test: qHTS Validation Assay for Inhibitors for MPP8 Chromodomain Interactions with Methylated Histone Tails (AID 488949);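 further: AlphaScreen signal from MPP8 chromodomain bound to biotinylated H3K9me3 peptide; top concentration of the series differs between compounds; nearly all actives have a fitted effect of over 55% in size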
M-phase phosphoprotein 8 (Homo sapiens), sequence (Q99549 whole entry, looked up): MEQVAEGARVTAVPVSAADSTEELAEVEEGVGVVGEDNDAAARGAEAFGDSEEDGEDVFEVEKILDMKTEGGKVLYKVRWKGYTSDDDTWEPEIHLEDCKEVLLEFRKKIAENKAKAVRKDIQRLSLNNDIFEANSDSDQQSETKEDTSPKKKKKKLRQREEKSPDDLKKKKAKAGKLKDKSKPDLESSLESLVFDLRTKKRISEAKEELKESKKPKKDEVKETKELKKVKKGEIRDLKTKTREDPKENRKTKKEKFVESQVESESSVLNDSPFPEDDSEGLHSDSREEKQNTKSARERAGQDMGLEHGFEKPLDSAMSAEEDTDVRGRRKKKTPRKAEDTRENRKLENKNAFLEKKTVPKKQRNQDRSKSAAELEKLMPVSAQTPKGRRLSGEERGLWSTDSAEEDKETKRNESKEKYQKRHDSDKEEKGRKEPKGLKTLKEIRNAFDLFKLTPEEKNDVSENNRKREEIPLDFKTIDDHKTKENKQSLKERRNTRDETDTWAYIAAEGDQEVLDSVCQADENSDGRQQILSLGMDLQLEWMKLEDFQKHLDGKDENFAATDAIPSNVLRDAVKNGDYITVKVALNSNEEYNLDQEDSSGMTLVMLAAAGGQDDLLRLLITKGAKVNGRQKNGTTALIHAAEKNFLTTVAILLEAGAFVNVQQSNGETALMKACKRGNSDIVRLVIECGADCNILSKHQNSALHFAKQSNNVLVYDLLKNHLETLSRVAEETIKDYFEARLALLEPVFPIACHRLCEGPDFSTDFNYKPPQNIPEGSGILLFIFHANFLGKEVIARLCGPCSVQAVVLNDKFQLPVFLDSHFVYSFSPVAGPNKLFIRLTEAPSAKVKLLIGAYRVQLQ
In short: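 Disruption of the preformed MPP8–trimethyl-H3K9 peptide complex (both 50 nM, 30 min, RT) is measured after 30 min compound exposure, using AlphaScreen proximity beads; aurintricarboxylic acid titration serves as plate control.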

[8] = biological target: Methanococcus maripaludis chaperonin (MmCpn) (UniProt Q6LX38); test: High-Throughput Screening for Modulators of Cytosolic Chaperonin Activity: MmCpn Primary Screen (AID 488978);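 further: 50 nM MmCpn enzyme hydrolysing 30 µM ATP at 37 °C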
In short: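 Measures ATPase turnover of the M. maripaludis chaperonin (50 nM final) against 30 uM ATP over 10 min at 37C, with compound added 5 min beforehand at room temperature. ADP is quantified by HTRF immunodetection.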

[9] = biological target: D(1A) dopamine receptor (Homo sapiens) (UniProt P21728); test: HTS Assay for Allosteric Agonists of the Human D1 Dopamine Receptor: Primary Screen for Agonists (AID 488981)
D(1A) dopamine receptor (Homo sapiens), sequence (P21728 whole entry, looked up): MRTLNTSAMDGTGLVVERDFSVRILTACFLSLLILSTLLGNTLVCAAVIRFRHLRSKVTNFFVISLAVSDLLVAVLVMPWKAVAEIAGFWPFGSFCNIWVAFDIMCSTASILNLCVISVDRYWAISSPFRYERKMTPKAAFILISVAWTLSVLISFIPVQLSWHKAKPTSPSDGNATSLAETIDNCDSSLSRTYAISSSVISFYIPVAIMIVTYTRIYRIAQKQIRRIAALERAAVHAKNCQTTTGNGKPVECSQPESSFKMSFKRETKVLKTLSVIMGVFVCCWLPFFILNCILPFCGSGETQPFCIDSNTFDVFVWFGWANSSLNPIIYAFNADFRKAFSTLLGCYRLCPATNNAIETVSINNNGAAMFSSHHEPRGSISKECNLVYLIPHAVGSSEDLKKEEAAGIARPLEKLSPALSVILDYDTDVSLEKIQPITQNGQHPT
In short: (§1)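 Tetracycline-induced HEK293 T-REx cells force-coupled to calcium signalling were incubated overnight at 30 C and dye-loaded at room temperature. Calcium flux over 180 s after compound addition flagged agonists; a further 180 s read after EC20 dopamine flagged potentiators.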

[10] = biological target: D(1A) dopamine receptor (Homo sapiens) (UniProt P21728); test: HTS Assay for Allosteric Agonists of the Human D1 Dopamine Receptor: Primary Screen for Potentiators (AID 488982)
In short: as §1

[11] = biological target: D(1A) dopamine receptor (Homo sapiens) (UniProt P21728); test: HTS Assay for Allosteric Agonists of the Human D1 Dopamine Receptor: Primary Screen for Antagonists (AID 488983);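 further: calcium flux response to an EC80 dopamine challenge measured with no-wash dye; nearly all actives have a fitted effect of over 65% in size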
In short: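 Kinetic fluorescence at 1 cycle/sec tracked intracellular calcium in force-coupled, tetracycline-inducible HEK293 T-REx D1 cells. Loss of response to an EC80 dopamine dose, given 180 s after compound, marked antagonists.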

[12] = Validation screen for small molecules that induce genotoxicity in human embryonic kidney (HEK293T) cells expressing luciferase-tagged ELG1 (AID 493106)
In short: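 Cells were dispensed at 2,000 per well, then 23 nL compound or DMSO was pinned in. After 16 hr at 37 °C and 5% CO2, ONE-Glo reagent was added. Luciferase activity was measured following 30 min at room temperature.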

[13] = qHTS for Inhibitors of Cell Surface uPA Generation: Validation Assay (AID 493164);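 further: RAW 264.7 macrophage cells exposed to compound for 18 h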
In short: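 ATP-Lite luminescence read-out: ATP remains high when uPA activity-dependent LF translocation into the cytoplasm is blocked. RAW 264.7 cells, 18 h compound exposure at 37 C; 7-point titration, 2.45 nM to 38.3 uM final.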

[14] = biological target: Peptidyl-prolyl cis-trans isomerase NIMA-interacting 1 (Homo sapiens) (UniProt Q13526); test: qHTS Validation Assay to Find Inhibitors of Pin1 (AID 504536; active means well fitted inhibition curve with a large enough effect in the polarisation, with a control signal flat, not every such curve was filed as active; the % refers to the polarisation)
Peptidyl-prolyl cis-trans isomerase NIMA-interacting 1 (Homo sapiens), sequence (Q13526 whole entry, looked up): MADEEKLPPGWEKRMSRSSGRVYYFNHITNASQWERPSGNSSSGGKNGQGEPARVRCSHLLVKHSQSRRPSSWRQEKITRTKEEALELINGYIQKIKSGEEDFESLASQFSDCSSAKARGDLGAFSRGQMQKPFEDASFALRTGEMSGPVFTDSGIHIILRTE
In short: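 Fluorescence polarization competition: compounds (titration) displace HiFluor-488-labeled Pin1-1b peptide from Pin1 (0.3 uM final) in pH 7.5 HEPES buffer with DTT, 10 min at room temperature; %Activity normalized to no-enzyme wells, curves fitted.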

[15] = biological target: Phosphoglycerate kinase, glycosomal (Trypanosoma brucei brucei) (UniProt P07378); test: qHTS Validation Assay to Find Inhibitors of Phosphoglycerate Kinase (AID 504547)
Phosphoglycerate kinase, glycosomal (Trypanosoma brucei brucei), sequence (P07378 whole entry, looked up): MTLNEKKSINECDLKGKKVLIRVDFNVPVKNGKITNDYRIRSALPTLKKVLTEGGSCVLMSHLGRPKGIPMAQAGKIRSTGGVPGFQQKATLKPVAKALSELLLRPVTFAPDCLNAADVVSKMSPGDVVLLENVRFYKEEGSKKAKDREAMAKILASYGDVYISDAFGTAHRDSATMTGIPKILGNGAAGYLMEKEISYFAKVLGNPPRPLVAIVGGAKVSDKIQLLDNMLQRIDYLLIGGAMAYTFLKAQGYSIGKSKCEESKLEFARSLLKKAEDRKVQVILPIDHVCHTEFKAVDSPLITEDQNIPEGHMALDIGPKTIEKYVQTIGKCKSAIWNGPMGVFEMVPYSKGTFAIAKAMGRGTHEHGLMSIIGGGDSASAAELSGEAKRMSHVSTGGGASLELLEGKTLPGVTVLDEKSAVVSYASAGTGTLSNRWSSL
In short: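 In TEA buffer (100mM, pH 7.6) containing 5mM MgCl2 and 0.01% Tween-20, the GAPDH-coupled PGK reaction proceeded for 60 minutes at room temperature before a single luminescence reading using Kinase-Glo Plus.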

[16] = biological target: phosphoglycerate mutase (Leishmania major) (UniProt Q4Q090); test: qHTS Validation Assay to Find Inhibitors of Phosphoglycerate Mutase (AID 504548); further: series mostly up to about 58 µM
In short: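 Lm PGAM 1.25nM final; 100 mM TEA pH 7.6, 5 mM MgCl2, 0.01% Tween-20; 45 min RT; Kinase-GloPlus, 10 min; end-point luminescence. Enzyme-free wells as negative controls.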

[17] = biological target: Glutaminase kidney isoform, mitochondrial (Homo sapiens) (UniProt O94925); test: qHTS for Inhibitors of Glutaminase (GLS): LOPAC Validation (AID 624146);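 further: glutamate product detected by oxidase and peroxidase coupled Amplex red fluorescence gain; series mostly up to about 46 µM; nearly all actives have a fitted effect of over 60% in size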
Glutaminase kidney isoform, mitochondrial (Homo sapiens), sequence (O94925 whole entry, looked up, canonical isoform): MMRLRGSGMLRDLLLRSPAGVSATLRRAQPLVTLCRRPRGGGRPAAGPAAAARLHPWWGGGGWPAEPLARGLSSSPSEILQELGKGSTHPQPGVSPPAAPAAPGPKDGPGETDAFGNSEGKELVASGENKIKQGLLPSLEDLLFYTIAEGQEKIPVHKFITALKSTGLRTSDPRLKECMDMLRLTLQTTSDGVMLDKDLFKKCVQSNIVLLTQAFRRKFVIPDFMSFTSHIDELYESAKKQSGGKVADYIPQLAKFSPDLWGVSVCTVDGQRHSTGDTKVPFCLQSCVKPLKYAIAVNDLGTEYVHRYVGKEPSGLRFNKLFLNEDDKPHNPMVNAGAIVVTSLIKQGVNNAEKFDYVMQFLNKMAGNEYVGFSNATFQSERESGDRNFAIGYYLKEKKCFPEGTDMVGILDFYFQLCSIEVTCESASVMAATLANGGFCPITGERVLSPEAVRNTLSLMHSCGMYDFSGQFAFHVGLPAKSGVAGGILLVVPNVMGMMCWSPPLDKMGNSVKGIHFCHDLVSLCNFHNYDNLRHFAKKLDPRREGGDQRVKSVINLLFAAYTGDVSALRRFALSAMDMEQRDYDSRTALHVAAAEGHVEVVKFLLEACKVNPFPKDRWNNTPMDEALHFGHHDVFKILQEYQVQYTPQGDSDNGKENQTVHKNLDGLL
In short: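 Compounds were pin-transferred onto hKGA, after which L-glutamine (1 mM solution) and a detection mix of glutamate oxidase, HRP and Amplex Red were added. Initial and 30 min RT fluorescence reads were collected.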

[18] = qHTS of Trypanosoma Brucei Inhibitors: LOPAC Validation (AID 624147)
In short: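 Luminescent Kinase-Glo Plus end-point after 45 min room-temperature reaction of T. brucei pyruvate kinase started with 130 uM ADP (final). Buffer TEA 50 mM pH 7.2 with KCl, MgCl2, BSA, Tween-20; titration-based qHTS with fitted concentration-effect curves.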

[19] = biological target: Glucagon-like peptide 1 receptor (Homo sapiens) (UniProt P43220); test: qHTS of GLP-1 Receptor Agonists: LOPAC Validation (AID 624148);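 further: higher luminescence signal means agonism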
Glucagon-like peptide 1 receptor (Homo sapiens), sequence (P43220 whole entry, looked up): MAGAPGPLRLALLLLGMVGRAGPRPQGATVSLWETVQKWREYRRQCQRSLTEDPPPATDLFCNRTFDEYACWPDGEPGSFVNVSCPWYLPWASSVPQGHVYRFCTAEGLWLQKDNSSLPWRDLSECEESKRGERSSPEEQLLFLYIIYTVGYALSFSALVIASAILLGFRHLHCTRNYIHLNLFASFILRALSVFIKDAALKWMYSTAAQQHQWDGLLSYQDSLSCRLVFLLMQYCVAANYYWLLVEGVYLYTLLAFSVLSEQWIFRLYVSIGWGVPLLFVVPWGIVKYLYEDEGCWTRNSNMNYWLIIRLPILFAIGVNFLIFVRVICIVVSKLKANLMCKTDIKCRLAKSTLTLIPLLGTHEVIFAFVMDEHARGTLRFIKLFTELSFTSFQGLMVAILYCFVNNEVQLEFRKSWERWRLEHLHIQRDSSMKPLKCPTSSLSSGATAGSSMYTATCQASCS
In short: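 HEK293 cells stably co-expressing a cAMP-responsive luciferase reporter and a hypersensitive GLP-1R were plated 12 h at 37 °C and exposed to compounds for 4-6 hr at 37 °C, 5% CO2. Luminescence was read 12 min after adding detection reagent.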

[20] = qHTS of Nrf2 Activators: LOPAC Validation (AID 624149)
In short: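 Cells (AREc32_Fluc) are plated at 1000 per well in OPTI-MEM containing 5% FBS and left overnight. Compounds are pinned in and incubated 24 hr at 37 deg C, and firefly luciferase is detected with Steady-Glo.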

Measured: outcome

CC[C@@H](CO)Nc1nc(NCc2ccccc2)c2ncn(C(C)C)c2n1
inactive: [1] | [2] | [3] | [4] | [5] | [6] | [7] | [8] | [9] | [10] | [11] | [12] | [13] | [14] | [15] | [16] | [17] | [18] | [19] | [20]

Source: PubChem BioAssay (NCATS)
